Reference: PubChem BioAssay (NCI)
Compounds without any hit were thinned out: in the full panel of roughly 83,000, 20% have a hit.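 Plates (96-well) were seeded with cells, treated with compound at one concentration, and incubated for 48 hours before percent growth was determined.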 Unmarked numbers belong to inactive results. Active and inactive are the calls of the source.

Each compound was assayed on MOLT-4 leukemia (assay: NCI-60 one-dose screen, 48 h (100 = growth as untreated, 0 = no growth, -100 = all killed)). Settings: 10 µM unless noted.
Procedure: Growth inhibition of the MOLT-4 human tumor cell line is measured as a screen for anti-cancer activity. Cells are grown in 96 well plates and exposed to the test compound for 48 hours. Compounds are tested at a single concentration, which is 10^-5 M for most compounds. The reported endpoint is percent growth (GI% or GIPRCNT), where numbers from 0 - 100% represent growth inhibition, and numbers from -100% - 0 represent cell death. For example, a value of 40 represents 60% growth inhibition. A value of 0 means no net growth occurred over the course of the experiment. A value of -40 indicates 40% of cells at the beginning of the experiment died by the end of the experiment. A value of -100 means all cells are dead at the end of the experiment.
NCI-60 Human Tumor Cell Lines Screen was performed using the standard one-dose NCI protocol, which is described in more detail at https://dtp.cancer.gov/discovery_development/nci-60/default.htm.
Compounds with GIPRCNT values below 10 were considered active. Activity score was based on GIPRCNT using the following formula: […]
Score is 0 for GIPRCNT values of 100 or above, 50 for GIPRCNT values of 0, and 100 for GIPRCNT values of -100.
CC(=O)Nc1nc(C(=O)N2N=C(C)/C(=C/c3cccs3)C2=O)cs1 was tested, and the growth was 79.1%.
COc1cccc2cc(-c3cc4ccccc4[nH]3)c(=NC(=O)c3ccc(Cl)cc3)oc12 gave a growth of 61.5%.
Work on Clc1ccc(/C=C/c2nc(N3CCOCC3)c3nc(Cl)c(Cl)cc3n2)cc1 yielded a growth of 88%.
For NC(=O)c1cccc(N2Cc3ccccc3OC3=C2C(=O)c2c(O)ccc(O)c2C3=O)c1, the growth was -36.2% (active).
With CCOC(=O)c1cc(/C(=N\O)c2cc(OC)c(OC)c(OC)c2)n2cc(C)cc(C)c12 the growth was 9.33% (active).
With CCOC(=O)[C@H](CSSc1ncnc2cc[nH]c12)NC(=O)[C@@H](C)c1ccc2cc(OC)ccc2c1 the growth was 3.42% (active).
With CCCCCCC[C@@H](O)CC(=O)N[C@H](CCCCN)C(=O)N[C@H](Cc1c[nH]c2ccccc12)C(=O)NC(CCCCN)C(=O)N[C@H](CC(C)C)C(=O)N[C@H](Cc1ccccc1)C(=O)N[C@H](CCCCN)C(=O)N[C@H](CCCCN)C(=O)N[C@H](CC(C)C)C(=O)N1CCCC1C(=O)N[C@H](CCCCN)C(=O)N[C@H](Cc1ccccc1)C(=O)N[C@H](CC(C)C)C(=O)N[C@H](Cc1c[nH]cn1)C(=O)N[C@H](CC(C)C)C(=O)N[C@H](C)C(=O)N[C@H](CCCCN)C(=O)N[C@H](CCCCN)C(=O)N[C@H](Cc1ccccc1)C(=O)O (stereo not given in full) the growth was -25.9% (active).
For COc1ccc(S(=O)(=O)NCCNc2nccc(-c3c(-c4ccccc4)nc4sccn34)n2)cc1, the growth was 5.16% (active).
COC1=CC(c2ccc[nH]2)=N/C1=C\c1[nH]c(C)c(CCCn2cc(CCCCCCCCC[C@@H]3Cc4cc(O)ccc4C4CC[C@]5(C)[C@@H](O)CC[C@H]5C43)nn2)c1C (stereo not given in full) was tested, and the growth was 67.1%.
For Cc1nc2scc(-c3ccccc3)n2c(=O)c1CCO, the growth was 106%.
COc1ccc(C2CC(c3cccs3)=NN2c2ccc(S(=O)(=O)NC(=O)Nc3ccc(C)cc3)cc2)cc1 (stereo not given) was tested, and the growth was 94.4%.
O=C(Cc1n[nH]c(=O)c2ccccc12)OCc1c(Cl)cccc1Cl showed a growth of 32.9%.
Compound COc1cc(C2C3=C(COC3=O)Nc3c2ccc2c3CCCC2)cc2c1OCO2 (stereo not given) has a growth of 18.3%.
For Cc1ccc2c(c1)C(=O)C(c1c(-c3[nH]c(=O)c4ccc(C)cc4c3O)c(O)c3ccccc3c1O)=NC2=O, the growth was -13.3% (active).
In the case of CC/C=C\C/C=C\C[C@H]1C/C=C2/C(=O)C=C[C@H]2C/C=C\CCC(=O)O1, the growth is reported as -3.06% (active).
For O=C(/C=C/c1ccccc1)n1c(-c2ccc(Cl)cc2)nc2ccccc21, the growth was 21.9%.
For COc1ccc(S(=O)(=O)N2CCN(c3cc4c(cc3F)c(=O)c(C(=O)O)cn4C3CC3)CC2)c(OC)c1, the growth was 69.3%.
Compound CCN(Cc1ccc(CN(CC)C(=O)C(Br)Br)cc1)C(=O)C(Br)Br has a growth of 34.2%.
Compound COc1ccc(S(=O)(=O)Nc2cc(/C=C\c3cc(OC)c(OC)c(OC)c3)cc(OC)c2OC)cc1OC has a growth of 17.1%.
In the case of O=S(=O)(NCCCNc1cc(-c2cn(-c3ccccc3)nc2-c2cccc(O)c2)ccn1)c1cccc(F)c1, the growth is reported as 31%.
With COc1cc(C2C=C(C)N=C3SC=CN32)cc(OC)c1OC (stereo not given) the growth was 102%.
COc1ccc(NC(=O)CSc2nc3ccc(Cl)cc3c(=O)n2-c2ccccc2C(F)(F)F)c(OC)c1OC gave a growth of 106%.
COc1ccc(NC(=O)c2cc3ccccc3nc2Nc2cc(OC)c(OC)c(OC)c2)cc1 gave a growth of 49.2%.
With COc1cc(/C=C2\CCCC3=C2N=C2SC(C)=NN2C3c2cc(OC)c(OC)c(OC)c2)cc(OC)c1OC (stereo not given) the growth was -7.59% (active).
In the case of COc1cc(/C=C2\C=C(c3ccc(F)cc3)N(Cc3ccccc3)C2=O)cc(OC)c1OC, the growth is reported as 25.9%.
In the case of COc1cc2nc(SCc3cc(OC)c(OC)c(OC)c3)n(Cc3ccccc3)c(=O)c2cc1OC, the growth is reported as 16.7%.
In the case of CC[C@H](C)[C@H]1NC(=O)[C@@H](N[C@](C)(O)[C@@H](N)CC(C)C)[C@@H](C)OC(=O)[C@H](Cc2ccc(OC)cc2)N(C)C(=O)[C@@H]2CCCN2C(=O)[C@H](CC(C)C)NC(=O)[C@@H](C)C(=O)[C@H](C(C)C)OC(=O)C[C@@H]1O, the growth is reported as -24.8% (active).
C=CCc1cc(Cl)cc2c(OC(C)=O)c(C(C)=O)c(-c3ccccc3)nc12 was tested, and the growth was 101%.
CN(C)CCCNC(=O)C(c1ccccc1)c1ccccc1 showed a growth of 85.3%.
Cc1ccccc1C(=O)c1ccccc1C(=O)O gave a growth of 99.5%.
CCC(C)NCC(=O)O (stereo not given) showed a growth of 106%.
With CC1=NN2C(=NC3=C(CCC/C3=C\c3ccc(Cl)cc3)C2c2ccc(Cl)cc2)S1 (stereo not given) the growth was 72.9%.
CN(C)c1ccc(/C=C\N=Nc2ccc(Br)cc2)cc1 was tested, and the growth was 29.2%.
NC(=O)c1c(NC(=O)c2ccc(OCC3CCCO3)cc2)sc2c1CCCC2 (stereo not given) showed a growth of 99.3%.
With CC(=O)c1cc(C(=O)c2ccc3c(c2)Sc2ccccc2N3)c2cc(C)ccn12 the growth was 13.1%.
CCN1C(=O)N(CC)C2C1NN=c1s/c(=C\c3cccc(F)c3)c(=O)n12 (stereo not given) showed a growth of 19.1%.
With Cc1cc(Cl)ccc1OC(C)C(=O)Nc1nnc(C2CC2)s1 (stereo not given) the growth was 108%.
In the case of O=C(Nc1ccc(I)cc1)c1cccc([N+](=O)[O-])c1O, the growth is reported as 8.55% (active).
In the case of CCN1C(=O)N[C@H]2[C@@H]3NC(=O)c4ccc(Cl)n4[C@@H]3C[C@]21O, the growth is reported as 0.842% (active).
With COc1cc2nc(Cl)nc(NCCO)c2cc1OC the growth was 101%.
